Laboratory results from PubChem BioAssay (NCI).
Compounds without any hit were thinned out: in the full panel of roughly 79,000, 15% have a hit. Calls of active or inactive are those of the source. Cut-off read from the data, not from the text of the source: active = growth inhibition above about 70%; inactive = the rest.

Experiment: NCI Yeast Anticancer Drug Screen. Data for the cln2 rad14 strain (AID 165);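 note: 0% = growth equal to vehicle treated cultures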
Details: S. cerevisiae cln2 rad14 strain, at 50.0 µM, active compounds read high
Outline: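 Strain: cln2 rad14 yeast, altered in cell cycle control and DNA damage repair. Read-out: growth inhibition vs vehicle.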

SMILES	growth inhibition
CON(C)c1nc(N(C)C)nc(N(C)C)n1	3.7% (inactive)
Nc1cc2[nH]cnc2c(=O)[nH]1	21.8% (inactive)
COCCNc1cncc(C(N)=O)c1	-19.2% (inactive)
Nc1nc(N)[n+]([O-])c(N)c1NCO	-50.8% (inactive)
COc1ccc(/C=C(\C2=NC(=O)CS2)c2nc3ccccc3[nH]2)cc1	-3.9% (inactive)
Cc1ccc(-c2c(C#N)c(-c3ccccc3)c(C#N)c(=O)n2NS(=O)(=O)c2ccc(C)cc2)cc1	18.7% (inactive)
CN(Nc1ccnc(=O)[nH]1)c1ccccc1	-23.6% (inactive)
COc1ccc(-c2c3c([nH]c(=S)c2C#N)CCC3)cc1	22.7% (inactive)
CCOC(=O)C(C(=O)OCC)C(=O)c1cc(OC)c(OC)c(OC)c1	7.35% (inactive)
CN1C/C(=C\C=C\c2ccccc2)C(=O)/C(=C/C=C/c2ccccc2)C1	11.8% (inactive)
C=C1C(=O)O[C@H]2[C@H]1[C@@H](OC(=O)C=C(C)C)CC1=C[C@@H](C[C@@]3(C)O[C@@H]23)OC1=O	9.85% (inactive)
C/C(=C/CNc1ncnc2c1ncn2CCC(=O)O)CO	1.65% (inactive)
O=c1[nH]c(=O)n(C2OC(CO)C(O)C2O)cc1OCc1ccccc1 (configuration not stated)	4.75% (inactive)
C/C(=N/O)c1c[n+]([O-])ccn1	-31.2% (inactive)
COc1ccc2oc(=N)c(C(N)=S)cc2c1	16.8% (inactive)
Cn1c(-c2ccccc2)c2c(=O)oc3ccccc3c2c1-c1ccccc1	1.8% (inactive)
O=[N+]([O-])c1ccc(C=Nc2ccccc2)cc1	11.9% (inactive)
